Results taken from PubChem BioAssay (NCI).
The panel holds about 79,000 compounds, 15% with a hit somewhere; the sample as a whole holds those more often. Values without a mark were called inactive. The source made the active and inactive calls. No stated cut-off is given here; in the data, active means growth inhibition above about 70%; inactive means the rest.

Assay: NCI Yeast Anticancer Drug Screen. Data for the bub3 strain (AID 167)
Details: S. cerevisiae bub3 mutant strain, at 5.0 µM (retest, dose inferred, filed as 0.5), stronger effect = higher value
How it was run: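 In this screen, a yeast mutant lacking normal mitotic checkpoint function is challenged with compound. Relative growth versus vehicle gives the inhibition value.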

Row | SMILES | growth inhibition
1 | Cc1ccc(/C=C2\CCCC(CN3CCCCC3)C2=O)cc1 (stereo not drawn) | 37%
2 | Oc1ccc(CCCCCc2ccc(O)cc2)cc1 | 13%
3 | COC(=O)c1ccccc1CC(Cc1ccc2c(c1)CCC2)C(=O)OC (stereo not drawn) | 16%
4 | CN=C1NS(=O)(=O)c2ccccc21 | 11%
5 | CCCCC/C(=C/C=C/c1ccc(Cl)cc1)CN(C)C | 6%
6 | O=S(=O)(O)c1ccc2c(c1)C1C(C3C2C2(Cl)C(Cl)=C(Cl)C3(Cl)C2(Cl)Cl)C2(Cl)C(Cl)=C(Cl)C1(Cl)C2(Cl)Cl (stereo not drawn) | 21%
7 | Cc1ccc(S(=O)(=O)N/N=C/c2oc(-c3cccc([N+](=O)[O-])c3)c(-c3cccc([N+](=O)[O-])c3)c2[N+](=O)[O-])cc1 | 31%
8 | CCN(CC)C(C)(C)C(=O)/C=C/c1ccc(Cl)cc1 | 1%
9 | Fc1ccc(NC(=S)SCc2ccc(Cl)c(Cl)c2)c(F)c1 | 11%
10 | CC[C@@]1(OP(=O)(O)O)C(=O)OCc2c1cc1n(c2=O)Cc2cc3ccccc3nc2-1 | 14%
11 | CC(C)C1=CC2=CCC3C(C)(C(=O)O)CCCC3(C)C2CC1 (stereo not drawn) (tested in a mixture with another compound) | -14%
12 | C=CCSc1nc2ccccc2c(=O)n1Cc1ccco1 | 45%
13 | COC(=O)c1c(C)cccc1C1CN=NC12Cc1ccc(C)c(C)c1C2=O (stereo not drawn) | 8%
14 | CC(=O)N=C1N(/C=C2\C(=O)Oc3ccccc3C2=O)C(=O)/C(=C/c2cccc(Cl)c2Cl)N1C | -11%
15 | O=C1NC(CSSCC2NC(=O)N(c3ccccc3)C2=O)C(=O)N1c1ccccc1 (stereo not drawn) | 4%
16 | CCCCCCCCCCCCOP(=O)(N1CC1(C)C)N1CC1(C)C (stereo not drawn) | 24%
17 | Cc1cccc(/C=N/NC(=S)Nc2ccc(Cl)cc2)n1 | -12%
18 | CN1CCCCC1c1cc2c3ccccc3ccn2c1-c1ccccc1 (stereo not drawn) | 9%
19 | CN(Cc1ccccc1)CC(O)c1cc(-c2ccc(Cl)cc2)nc2ccccc12 (stereo not drawn) | 7%
20 | OC1CCN(c2c3ccccc3nc3ccccc23)CC1 | 1%

Row | SMILES | growth inhibition
21 | CCC1=C(c2ccc(OC(C)=O)cc2)Cc2cc(OC(C)=O)ccc21 | -3%
22 | Cc1cccc(C)c1NC(=O)CSC(N)=O | 4%
23 | c1ccc([B-](c2ccccc2)(c2ccccc2)c2ccccc2)cc1 | 5%
24 | [Fe+2].c1cc[cH-]c1.c1ccc(-c2ccc[cH-]2)cc1 | 0%
25 | O=C(CC1(O)CCCCC1)OC1CCCC1 | 5%
26 | OC1(c2ccccc2)c2ccccc2Sc2ccccc21 | -16%
27 | CC(CN(C)C)C(=O)/C=C/c1ccc(C(C)C)cc1 (stereo not drawn) | 0%
28 | CSc1cccc(N2C(=O)C=CC2=O)c1 | 100% (active)
29 | O=c1c2ccccc2nc(-c2ccccc2)n1NC(=S)Nc1ccc(Cl)cc1[N+](=O)[O-] | -5%
30 | COc1ccc(OC(C)=O)c2c1CCC=CC2=O | 22%
31 | CC(=O)Nc1ccc2c(c1)Cc1cccc(F)c1-2 | 17%
32 | CCC(c1ccc(O)cc1)C(O)(CC)c1ccc(O)cc1 (stereo not drawn) | -11%
33 | Cn1c(-c2ccccc2)c(CCNC(=O)C2CCC2)c2ccccc21 | 11%
34 | FC(F)(F)c1ccccc1NC(=S)SCc1ccco1 | 8%
35 | O=[N+]([O-])C1=Cc2cc(Cl)ccc2OC1c1cccc2ccccc12 (stereo not drawn) | 97% (active)
36 | NC(=O)c1c(Cl)nc2n1CCS2 | -3%
37 | CCCCCC(C)C1=NC(C)(C)CC(C)O1 (stereo not drawn) | -73%
38 | CCCCCCCCCCCCCCCCN(C)c1ccc(S(=O)(=O)O)cc1[N+](=O)[O-] | 60%
39 | O=C(c1cccnc1)N(C1CCCCC1)C1CCCCC1 | 1%

Same assay, conditions: S. cerevisiae bub3 mutant strain, at 50.0 µM (retest, dose inferred, filed as 5.0), stronger effect = higher value

Row | SMILES | growth inhibition
40 | Cc1ccc(/C=C2\CCCC(CN3CCCCC3)C2=O)cc1 (stereo not drawn) | 99% (active)
41 | Oc1ccc(CCCCCc2ccc(O)cc2)cc1 | 100% (active)
42 | COC(=O)c1ccccc1CC(Cc1ccc2c(c1)CCC2)C(=O)OC (stereo not drawn) | 27%
43 | CN=C1NS(=O)(=O)c2ccccc21 | 39%
44 | CCCCC/C(=C/C=C/c1ccc(Cl)cc1)CN(C)C | 98% (active)
45 | O=S(=O)(O)c1ccc2c(c1)C1C(C3C2C2(Cl)C(Cl)=C(Cl)C3(Cl)C2(Cl)Cl)C2(Cl)C(Cl)=C(Cl)C1(Cl)C2(Cl)Cl (stereo not drawn) | 91% (active)
46 | Cc1ccc(S(=O)(=O)N/N=C/c2oc(-c3cccc([N+](=O)[O-])c3)c(-c3cccc([N+](=O)[O-])c3)c2[N+](=O)[O-])cc1 | 31%
47 | CCN(CC)C(C)(C)C(=O)/C=C/c1ccc(Cl)cc1 | 82% (active)
48 | Fc1ccc(NC(=S)SCc2ccc(Cl)c(Cl)c2)c(F)c1 | 98% (active)
49 | CC[C@@]1(OP(=O)(O)O)C(=O)OCc2c1cc1n(c2=O)Cc2cc3ccccc3nc2-1 | -15%
50 | CC(C)C1=CC2=CCC3C(C)(C(=O)O)CCCC3(C)C2CC1 (stereo not drawn) (tested in a mixture with another compound) | 88% (active)
51 | C=CCSc1nc2ccccc2c(=O)n1Cc1ccco1 | 77% (active)
52 | COC(=O)c1c(C)cccc1C1CN=NC12Cc1ccc(C)c(C)c1C2=O (stereo not drawn) | 81% (active)
53 | CC(=O)N=C1N(/C=C2\C(=O)Oc3ccccc3C2=O)C(=O)/C(=C/c2cccc(Cl)c2Cl)N1C | 17%
54 | O=C1NC(CSSCC2NC(=O)N(c3ccccc3)C2=O)C(=O)N1c1ccccc1 (stereo not drawn) | 98% (active)
55 | CCCCCCCCCCCCOP(=O)(N1CC1(C)C)N1CC1(C)C (stereo not drawn) | 97% (active)
56 | Cc1cccc(/C=N/NC(=S)Nc2ccc(Cl)cc2)n1 | 98% (active)
57 | CN1CCCCC1c1cc2c3ccccc3ccn2c1-c1ccccc1 (stereo not drawn) | 96% (active)
58 | CN(Cc1ccccc1)CC(O)c1cc(-c2ccc(Cl)cc2)nc2ccccc12 (stereo not drawn) | 99% (active)
59 | OC1CCN(c2c3ccccc3nc3ccccc23)CC1 | 19%

Row | SMILES | growth inhibition
60 | CCC1=C(c2ccc(OC(C)=O)cc2)Cc2cc(OC(C)=O)ccc21 | 83% (active)
61 | Cc1cccc(C)c1NC(=O)CSC(N)=O | 42%
62 | c1ccc([B-](c2ccccc2)(c2ccccc2)c2ccccc2)cc1 | 2%
63 | [Fe+2].c1cc[cH-]c1.c1ccc(-c2ccc[cH-]2)cc1 | 41%
64 | O=C(CC1(O)CCCCC1)OC1CCCC1 | -10%
65 | OC1(c2ccccc2)c2ccccc2Sc2ccccc21 | 98% (active)
66 | CC(CN(C)C)C(=O)/C=C/c1ccc(C(C)C)cc1 (stereo not drawn) | 81% (active)
67 | CSc1cccc(N2C(=O)C=CC2=O)c1 | 100% (active)
68 | O=c1c2ccccc2nc(-c2ccccc2)n1NC(=S)Nc1ccc(Cl)cc1[N+](=O)[O-] | 29%
69 | COc1ccc(OC(C)=O)c2c1CCC=CC2=O | 92% (active)
70 | CC(=O)Nc1ccc2c(c1)Cc1cccc(F)c1-2 | 8%
71 | CCC(c1ccc(O)cc1)C(O)(CC)c1ccc(O)cc1 (stereo not drawn) | -11%
72 | Cn1c(-c2ccccc2)c(CCNC(=O)C2CCC2)c2ccccc21 | 11%
73 | FC(F)(F)c1ccccc1NC(=S)SCc1ccco1 | 33%
74 | O=[N+]([O-])C1=Cc2cc(Cl)ccc2OC1c1cccc2ccccc12 (stereo not drawn) | 91% (active)
75 | NC(=O)c1c(Cl)nc2n1CCS2 | -5%
76 | CCCCCC(C)C1=NC(C)(C)CC(C)O1 (stereo not drawn) | -81%
77 | CCCCCCCCCCCCCCCCN(C)c1ccc(S(=O)(=O)O)cc1[N+](=O)[O-] | 79% (active)
78 | O=C(c1cccnc1)N(C1CCCCC1)C1CCCCC1 | 12%
